Assay outcomes deposited in PubChem BioAssay by National Center for Advancing Translational Sciences (NCATS).
Only a selection was taken, and hits are over-represented in it overall.
VDR inhibitor: Inhibitors of the vitamin D receptor (VDR): qHTS; Vitamin D3 receptor (Homo sapiens), P11473; VDR-SRC2-3 peptide fluorescence polarization, 2 h; Potency, µM, usual class: inhibitors; hit rate 0.93% among 400,000; AID 504847, 2011
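After 23 nl compound addition and a short centrifugation, plates sat for 2 hours at ambient temperature; polarization of fluorescence then indicated loss of VDR binding to peptide SRC2-3.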
Sfp PPTase inh: qHTS Assay for Inhibitors of Bacillus subtilis Sfp phosphopantetheinyl transferase (PPTase); 4'-phosphopantetheinyl transferase ffp (Bacillus subtilis), Q9F4F7; Biochemical Sfp PPTase activity, qHTS; Potency, µM, hits mostly inhibitors; hit rate 3.5% among 310,000;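 also: the enzyme is Sfp with the accession as filed and its product quenches rhodamine fluorescence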
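Step 1, compound plus 15 nM Sfp-PPTase, 15 min, room temperature. Step 2, add rhodamine-CoA (5 uM) and BHQ-2-YbbR (12.5 uM). Step 3, read 525/598 nm fluorescence at 0 and 30 min.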
12-LOX inh: Primary qHTS assay for inhibitors of human arachidonate 12S-lipoxygenase (ALOX12): Round 2. purified 12hLO, xylenol orange hydroperoxide absorbance. Potency, µM (top dose mostly 108 µM), usual class: inhibitors. hit rate 1.1% among 580,000
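Purified human 12hLO (150 nM final) in 25 mM Hepes, 0.01% Triton X-100, pH 7.0 was preincubated 15 min at room temperature with compound. Then 40 uM arachidonic acid was added, 30 min. Hydroperoxide was read by Fe-XO absorbance ratio 573/405 nm.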
Glioma ERSR ind: qHTS for Inducers of the Endoplasmic Reticulum Stress Response (ERSR) in Human Glioma: qHTS. hit rate 0.02% among 420,000. AID 602332, 2012. Potency, µM, usual class: activators. U87-MG GRP78 promoter luciferase reporter, 16 h; also: series mostly up to about 76 µM; nearly all actives have a fitted effect of over 35% in size
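Stably transfected U87-MG glioma cells carrying a GRP78-based luciferase sensor; 16 h compound incubation. Luminescence end-point read 10 min after Bright-Glo addition at room temperature.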
G9a block: qHTS Assay for Inhibitors of Histone Lysine Methyltransferase G9a; G9a H3K9 monomethylation, AlphaScreen, 2 h; Histone-lysine N-methyltransferase EHMT2 (Homo sapiens), Q96KQ7; hit rate 8.8% among 350,000; AID 504332, 2011; Potency, µM (titrated, usually from 102 µM), most hits filed as inhibitors; also: nearly all actives have a fitted effect of over 75% in size
Target sequence (Q96KQ7 913-1193 limits assumed): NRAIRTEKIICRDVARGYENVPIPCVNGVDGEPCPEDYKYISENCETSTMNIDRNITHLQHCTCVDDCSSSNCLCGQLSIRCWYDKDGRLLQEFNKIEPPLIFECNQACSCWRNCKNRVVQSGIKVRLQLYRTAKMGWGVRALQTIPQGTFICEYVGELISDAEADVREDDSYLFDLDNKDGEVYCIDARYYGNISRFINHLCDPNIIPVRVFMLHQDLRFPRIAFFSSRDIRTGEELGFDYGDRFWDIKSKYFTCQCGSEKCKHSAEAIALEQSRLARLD
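Step 1: enzyme (final 20 nM) with compound, 15 min RT. Step 2: substrate peptide 500 nM and SAM 20 uM, 2 h RT. Step 3: anti-H3K9me1 antibody and AlphaScreen beads, 10 min, then plate read.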
Hits are given with their value; . = inactive; ? = inconclusive; / = no result shown; ! = a repeat was not active; [ ] = another dose, or the depositor's remark. Calls follow the shape of the dose curve; as a rule, active = well fitted curve in the direction sought with a large enough effect; inconclusive = small, poorly fitted or top-dose-only effect, or another doubt; inactive = no such curve, though single readings can be large; an effect the other way counts as inactive or inconclusive.

SMILES	VDR inhibitor	Sfp PPTase inh	12-LOX inh	Glioma ERSR ind	G9a block
COc1ccc(CN(CC2CCC(C(=O)O)CC2)C(=S)Nc2cc(C)ccc2C)cc1 (stereo unspecified)	.	.	.	.	.
CC(C)CN1C(=O)c2ccccc2C(C(=O)NCc2ccccn2)C12CCCCC2 (stereo unspecified)	/	/	.	/	/
COc1cccc(C2CC(c3c(-c4ccccc4)c4cc(Cl)ccc4[nH]c3=O)=NN2S(C)(=O)=O)c1OC (stereo unspecified)	.	.	.	.	40µM
Nc1nc2c(s1)C(c1cccc(F)c1)CC(=O)N2 (stereo unspecified)	/	/	16µM	/	/
CCCN1C(C(=O)c2ccccc2)=C(OC(=O)c2ccc(C)cc2)c2ccccc2S1(=O)=O	.	/	.	.	.
COc1ccc(Nc2oc(COc3ccccc3F)nc2C#N)cc1	.	.	.	.	35.5µM
COc1ccccc1/C=C/CN1CCN(c2ccccc2)CC1	.	.	?	.	11µM
O=C(NCC(c1ccc(F)cc1)N1CCOCC1)c1ccco1 (stereo unspecified)	.	/	.	.	.
O=C(CC1=CCCCC1)N1CCC(C2CCNC2)CC1 (stereo unspecified)	/	/	40µM	/	/
COc1cc(C(c2nnnn2C2CCCC2)N2CCc3ccccc3C2)ccc1O (stereo unspecified)	.	18µM	?	.	1.8µM
COc1ccc(NC(=S)NC(NC(C)=O)C(Cl)(Cl)Cl)c([N+](=O)[O-])c1 (stereo unspecified)	.	.	?	.	11µM
COc1cc(C(=O)Oc2ccc3c(c2)CCC3)cc(Cl)c1OCC(C)C	/	/	.	/	/
Cc1ccc(NC(=O)c2sc3nc(-c4ccc(F)cc4)cn3c2C)cc1Cl	/	/	.	/	/
C=CCn1c(-c2cccc(S(=O)(=O)N(CC)CC)c2)n[nH]c1=S	.	?	?	.	3.5µM
Cc1ncc(-c2ccc(S(=O)(=O)N3CCN(c4cc(Cl)ccc4C)CC3)cc2)o1	/	/	.	/	/
CCC(C)N(C(=O)Cn1c(Cl)nc2c1c(=O)n(C)c(=O)n2C)C1CCS(=O)(=O)C1 (stereo unspecified)	.	.	.	.	/
CCN1C(=O)C(O)(CC(=O)c2cc(C)c(C)cc2C)c2ccccc21 (stereo unspecified)	/	/	.	/	/
FC(F)(F)c1cccc(Oc2ncnc3scc(-c4ccccc4)c23)c1	/	/	.	/	/
CCOC(=O)c1cc2sccc2n1CC(=O)N1CCCc2ccccc21	.	.	?	.	.[12.7 µM]
CN(C)/C=C1\NC(=S)N(c2ccc(Cl)cc2)C1=O	.	31.6µM	?	.	5.62µM
COc1cc2c(cc1NC(=O)c1cccc([N+](=O)[O-])c1)oc1ccccc12	.	.	.	.	50.1µM
Cc1ccc(CNC(=O)C2(C)CN(S(C)(=O)=O)CC(=O)N2c2ccc(Cl)cc2)cc1 (stereo unspecified)	/	/	.	/	/
CCN(C(=O)COC(=O)c1n[nH]c2ccccc12)C1CCCCC1	/	/	.	/	/
O=C(CSc1nc2ccccc2nc1N1CCCC1)N1CCN(c2ccc(Cl)cc2)CC1	/	/	.	/	/
CC1=C(/C=C/C(C)=C/C=C/C(C)=C/C(=O)O)C(C)(C)CCC1	45µM!	?	.	.	50µM!
SMILES	VDR inhibitor	Sfp PPTase inh	12-LOX inh	Glioma ERSR ind	G9a block
CCCCN(C)S(=O)(=O)c1ccc(C(=O)N(CCN(C)C)c2nc3ccc(C)cc3s2)cc1	.	.	.	.	39.8µM
CC(C)(C)C(=O)c1sc2nc(-c3cccs3)cc(C(F)(F)F)c2c1N	?	22µM	.	.	?
CN(C(=O)c1ccc2cccc(F)c2n1)C1CCCN(CCCc2ccccc2)C1 (stereo unspecified)	/	/	.	/	/
COCc1cccc(C(=O)NCc2cccs2)c1	/	/	.	/	/
CCCOC(=O)C1=C(C)N(C)C(=O)NC1c1cc2c(cc1[N+](=O)[O-])OCO2 (stereo unspecified)	.	14µM	?	.	10µM
O=C(Nc1ccc(-c2nnc3n2CCCCC3)cc1)c1n[nH]c(=O)c2ccccc12	/	/	.	/	/
Cn1c(=O)c2c(nc(NN=C3CCCC3)n2C)n(C)c1=O	.	22µM	?	.	40µM
COc1ccc(S(=O)(=O)N2CCN(Cc3ccc4c(c3)OCO4)CC2)c2ccccc12	.	.	.	.	50µM
CC(=O)Nc1cccc(C(C)NC(=O)NC(c2ccc(Cl)cc2)C(C)C)c1 (stereo unspecified)	/	/	.	/	/
CC(=O)C1=C(C)NC(SCC(=O)c2ccc(Cl)cc2)=C(C#N)C1CC(C)C (stereo unspecified)	.	12.6µM	.	.	0.794µM
